CBX7 AlphaScr: CBX7 inhibition, primary AlphaScreen; 66,000 tested, 1.1% active; AlphaScreen His6-CBX7 / biotin-H3K27me3 peptide binding; hits give low values; O95931; normalised signal (fraction of DMSO) (concentration not given with the values); in the data active = normalised signal below about 0.5
Target sequence (O95931 whole entry, looked up): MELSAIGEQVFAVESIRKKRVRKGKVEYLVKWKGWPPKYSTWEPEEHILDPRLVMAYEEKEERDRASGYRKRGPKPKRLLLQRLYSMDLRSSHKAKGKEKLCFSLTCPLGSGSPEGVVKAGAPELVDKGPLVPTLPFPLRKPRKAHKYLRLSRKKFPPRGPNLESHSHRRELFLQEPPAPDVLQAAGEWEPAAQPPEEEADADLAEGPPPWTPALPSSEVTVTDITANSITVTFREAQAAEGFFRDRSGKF
* marks the source's active call; other numbers are inactive results; ! = not confirmed by another sample. Many of the other results were omitted from the sample, so hits are more common in it than they were.

SMILES	CBX7 AlphaScr
COc1ccc(OC)c(NC2c3ccccc3C(=O)N2c2ccc(Cl)cc2)c1 (configuration not stated)	0.638
CCn1c(C(=O)N2CCC(C(=O)N3CCC(Cc4ccccc4)CC3)CC2)cc2sccc21	0.51
Oc1ccc(/C=C/c2ccc3cccc(OCc4ccccc4Cl)c3n2)cc1	1.02
CCCN(CCC)S(=O)(=O)c1ccc(C(=O)Nc2ccc(-c3nc4ccccc4[nH]3)cc2)cc1	1.25
O=C(Cn1nc(-c2ccccc2)ccc1=O)NCc1cccs1	1.04
CCc1ccc(NC(=O)C2CCN(c3nnc(-n4cccc4)s3)CC2)cc1	1.03
Cc1ccc(-c2nc(CS(=O)(=O)CC(=O)NCCCN(C)Cc3ccccc3)c(C)o2)cc1	1.3
CCN(CCCNC(=O)C1CC(=O)N(CCc2ccccc2)C1)c1cccc(C)c1 (configuration not stated)	0.991
CCCN(CCC)S(=O)(=O)c1ccc(C(=O)Nc2nnc(-c3ccc(Cl)s3)o2)cc1	1.02
CCOC(=O)c1cnc2c(C)cc(Cl)cc2c1Nc1cccc(C(=O)O)c1	0.763
CCOc1cccc2sc(NC(=O)c3ccc(S(=O)(=O)N4CCCc5ccccc54)cc3)nc12	1.19
O=C(NCCc1ccc(Cl)cc1)c1cc(=O)[nH]c2ccc(S(=O)(=O)N3CCCCCC3)cc12	1.02
c1ccc(C(c2ccccc2)N2CCN(CCCc3c[nH]c4ccccc34)CC2)cc1	0.501
Cc1cccc(OCC(=O)Nc2c(C(=O)c3ccc(Cl)cc3)oc3ccccc23)c1C	1.09
CC(C)(C)c1csc(NC(=O)c2ccc(S(=O)(=O)N3CCOCC3)cc2)n1	0.996
CCCCOc1ccc(C(O)(CCC)CCN2CCOCC2)cc1 (configuration not stated)	1
COc1ccc2c(c1)-c1nc(NC(=O)c3ccc(F)cc3)sc1CC2	1.06
CCOC(=O)c1cnc2c(OC)cccc2c1Nc1ccc(C)cc1Br	0.85
N#Cc1nc(COc2cccc(Cl)c2)oc1N1CCCCC1	0.501
COc1ccc(CCNC(=O)c2csc3c2CCCCC3)cc1OC	1.04
Cc1ccc(-c2nnc(Nc3ccc(S(=O)(=O)Nc4nccs4)cc3)c3ccccc23)cc1	0.363*
Cc1[nH]c2ccc(-c3nnc(SCCO)n3-c3ccc(Br)cc3)cc2c1C	0.455*
COc1ccc(C(=O)N2CC(=O)Nc3ccc(C)cc3C2c2ccc(F)cc2)c(OC)c1 (configuration not stated)	0.303*
CCCCCCOc1ccc(C(=O)Nc2nc3ccc(OC)cc3s2)cc1	1.06
COc1ccc(NC(=O)c2c(NCc3cccs3)sc3c2CCCCC3)cc1	0.736
SMILES	CBX7 AlphaScr
CCn1cc(C(=O)Nc2ccc(C)c(F)c2)c2cc(OC)c(OC)cc2c1=O	1.07
O=C(NC(c1ccccc1)c1ccccc1)C1CCCN1S(=O)(=O)c1cccc2cccnc12 (configuration not stated)	0.935
Cc1cccc2nc(-c3ccccn3)c(Nc3ccc4c(c3)OCCO4)n12	0*
CCCCn1c(=O)c(-c2nc3ccccc3c(=O)[nH]2)c(O)c2ccccc21	1.04
CCc1cc(-c2n[nH]c(C)c2Oc2ccccc2)c(O)cc1O	0.408*
Cc1nc2ccccn2c1-c1csc(Nc2ccc(Cl)cc2)n1	0.951
CCCn1cc(C2CC(=O)N(c3ccccc3C)C2=O)c2ccccc21 (configuration not stated)	0.464*
CCc1ccc2oc(-c3ccc(NC(=O)c4cncc(Br)c4)cc3)nc2c1	0.941
Cc1cc(N2CCCCC2)nc2ccc(NC(=O)C3CCCCC3)cc12	1.19
COc1ccc(Cc2nnc(Nc3cccc(C(F)(F)F)c3)[nH]c2=O)cc1	1.27
COc1ccc(C)cc1S(=O)(=O)NCCc1c(C)[nH]c2ccc(Br)cc12	1.06
CC(C(=O)Nc1ccc(Br)cn1)N1C(=O)CCC1=O (configuration not stated)	1
CCOC(=O)c1cnc2c(C(F)(F)F)cccc2c1Nc1ccc(O)cc1	0.803
CCCCN(CC)S(=O)(=O)c1ccc(C(=O)Nc2nnc(C3CC3)o2)cc1	0.0365*
COc1ccc(NC2c3ccccc3C(=O)N2c2ccc(C)cn2)cc1OC (configuration not stated)	0.94
CCc1ccccc1N(C)S(=O)(=O)c1ccc2[nH]cc(C(=O)NC(C)C)c(=O)c2c1	0.995
COc1ccccc1NC(=O)Cn1cnc2sc(C(=O)N3CCCc4ccccc43)c(C)c2c1=O	0.887
CCCn1cnc2cc(NCc3cccc(OC)c3O)ccc21	0.913
Cc1ccc(NC(=O)C2c3ccccc3C(=O)N3CCc4ccccc4C23)nc1 (configuration not stated)	0.3*
CCN1CCN(c2oc(-c3ccccc3)nc2C#N)CC1	0.972
Cc1ccc(-n2cc(C(=O)Nc3c(F)cc(F)cc3Br)c3ccccc3c2=O)cc1C	0.933
Cc1ccc(-c2csc(N3CCN(Cc4ccc5c(c4)OCO5)CC3)n2)cc1	0.884
COc1ccc2[nH]c(C)c(CCNC(=O)c3ccc(C)cc3)c2c1	0.596
O=S(=O)(Nc1ccc(-c2cn3ccccc3n2)cc1)c1ccc(F)cc1	0.918
Cc1oc(-c2cccc(Cl)c2)nc1CN1CCC(C(=O)NCCC2=CCCCC2)CC1	1.43
SMILES	CBX7 AlphaScr
Cc1nc(C#N)c(N2CCOCC2)o1	1.01
CCC1Oc2ccc(C)cc2N(CC(=O)NCCCN(CC)c2cccc(C)c2)C1=O (configuration not stated)	0.561
Cc1ccc(NC(=O)c2cnc(Nc3ccc(C)c(Cl)c3)c3ccccc23)cc1F	1.36
CCOc1ccccc1NC(=O)CCc1nc(-c2ccc(C)cc2)no1	1.12
CC(C(=O)NC1CCCCC1)C1Sc2ccccc2NC1=O (configuration not stated)	1.01
COc1ccc(N2Cc3cccc(C(=O)NC4CCCCCC4)c3C2=O)cc1	1.03
CCN1CCN(C(c2cccs2)C(C)NC(=O)CC(C)C)CC1 (configuration not stated)	1.14
Fc1ccccc1CN1CCN(Cc2ccc3ccccc3c2)CC1	1.09
COc1cc(Nc2nc(-c3ccc(CC(C)C)cc3)cs2)c(OC)cc1Cl	0.482*
O=C1CC(c2ccc(F)cc2)Sc2ccccc2N1 (configuration not stated)	0.885
COc1ccccc1N1CCN(c2nnc(C)c3ccccc23)CC1	1.17
CC(=O)Nc1ccc(Nc2nc(-c3ccccn3)cs2)cc1	0.0608*
CCCCN(C)S(=O)(=O)c1ccc(C(=O)Nc2nnc(COC)o2)cc1	0.0893*
COc1ccc(-c2nnc(NC(=O)c3ccc(S(=O)(=O)N4CC(C)CC(C)C4)cc3)o2)c(OC)c1 (configuration not stated)	0.97
Cc1ccc(-c2nc(Nc3ccc(C(=O)O)cc3)c3ccccc3n2)cc1	1.02
COCCN(CCOC)S(=O)(=O)c1ccc(C(=O)Nc2nnc(-c3ccc(OC)cc3)o2)cc1	0.794
CCOc1cc2c(cc1OCC)C1C(C(=O)Nc3ccc(C)c(F)c3)c3ccccc3C(=O)N1CC2 (configuration not stated)	0.921
CCOC(=O)c1c(NC(=O)COc2ccc(C)cc2)sc2c1CCCC2	1.11
CCc1ccccc1NC(=O)c1c(-c2ccccc2Cl)noc1C	0.99
CCc1nnc(NC(=O)c2ccc(S(=O)(=O)N3CCC(C)CC3)cc2)o1	0.621
O=C(Nc1ccc(Cl)c(Cl)c1)Nc1cccc2cccnc12	0.981
O=C(CN1CCN(c2ccccc2)CC1)Nc1c2c(nc3c1CCC3)CCCC2	0.978
CN(C)CC(=O)Nc1c2c(nc3c1CCC3)CCCC2	0.231*
COc1ccc(N2CCC(CNS(=O)(=O)c3cccc(Cl)c3)C2)cc1 (configuration not stated)	0.474*
COc1ccc(NC(=O)[C@H](Cc2ccccc2)N2Cc3ccccc3C2=O)cc1Cl	0.306*
COc1ccc(NC(=O)c2c(NCc3cccs3)sc3c2CCC3)cc1	0.567

High-throughput results deposited in PubChem BioAssay by Bradner/Qi Labs at DFCI.
